PubChem BioAssay (NCI)
The panel holds about 83,000 compounds, 20% with a hit somewhere; the sample as a whole holds those more often.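 96-well plates, one dose, 48 hours. Percent growth reported; active if below 10.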 Active and inactive are the calls of the source.

Key:
Experiment in all cases: NCI-60 one-dose screen, 48 h (100 = growth as untreated, 0 = no growth, -100 = all killed)
Conditions in all cases: 10 µM unless noted
[1] = test system: SK-MEL-2 melanoma
[2] = test system: EKVX NSCLC
[3] = test system: SN12C renal
[4] = test system: UO-31 renal
[5] = test system: TK-10 renal
[6] = test system: ACHN renal
[7] = test system: A498 renal
[8] = test system: CCRF-CEM leukemia
[9] = test system: MOLT-4 leukemia
[10] = test system: SR leukemia

Measured: growth

Cc1cccc2nc3c(n12)C(=O)C(=O)c1ccccc1-3
inactive: [1] 81.2% | [2] 64.1% | [3] 37.1% | [4] 55.8% | [5] 125% | [6] 69.4% | [7] 81.3% | [8] 91.9% | [9] 81.1% | [10] 88.2%

O=c1cc(/C=N\Nc2nc(-c3ccc(Cl)cc3Cl)cs2)c2cc(Cl)ccc2o1
inactive: [1] 92.9% | [2] 79.3% | [3] 95% | [4] 70.4% | [5] 120% | [6] 97.7% | [7] 101% | [8] 97.3% | [9] 98.1% | [10] 80.7%

COc1ccc(-c2cn(-c3ccc(Cl)cc3)c(=S)[nH]2)cc1OC
inactive: [1] 46.9% | [2] 74.7% | [3] 74.3% | [4] 85.4% | [5] 72.8% | [6] 67% | [7] 94.4% | [8] 84.4% | [9] 77.8% | [10] 22.3%

COc1cc(/C=C/CO)cc(OC)c1O[C@@H]1O[C@H](CO)[C@@H](O)[C@H](O)[C@H]1O
inactive: [1] 108% | [2] 95% | [3] 96.8% | [4] 97.1% | [5] 98.7% | [6] 109% | [7] 77.2% | [8] 96.2% | [9] 94.8% | [10] 95.2%

COc1cccc(NC(=O)Nc2ccc(Nc3ncnc4[nH]c(C)c(C)c34)cc2)c1
inactive: [1] 104% | [2] 96.5% | [3] 95% | [4] 85.2% | [5] 112% | [6] 102% | [7] 107% | [8] 86.1% | [9] 78.8% | [10] 91.1%

COc1cc2nc3c(=O)n(CCN(C)C)cnn3c(=O)c2cc1OC
inactive: [1] 101% | [2] 95.7% | [3] 104% | [4] 89.6% | [5] 103% | [6] 105% | [7] 92.7% | [8] 146% | [9] 104% | [10] 105%

NS(=O)(=O)c1ccc(C2C3=C(CCCC3=O)OC3=C2C(=O)c2ccccc2C3=O)cc1 (stereo not given)
active: [1] -74% | [2] -55.4% | [3] -52.7% | [4] -21.6% | [5] -92.6% | [6] -78.9% | [7] -68.9% | [8] -10.5% | [9] -54.6% | [10] -19.9%

Nn1c(SCC(=O)Nc2ccc(Cl)cc2)nnc1-c1cc(F)c(Cl)cc1Cl
inactive: [1] 83.4% | [2] 90.9% | [3] 97.8% | [4] 69.9% | [5] 97.6% | [6] 87.2% | [7] 65.2% | [8] 92.8% | [9] 80.4% | [10] 56.5%

COc1cc(/C=N/Nc2nc(-c3ccc(F)cc3)c(C#N)c(N3CCOCC3)n2)ccc1O
inactive: [1] 114% | [2] 90.5% | [3] 89.4% | [4] 81.7% | [5] 98.9% | [6] 91.3% | [7] 87.8% | [8] 84.1% | [9] 73.4% | [10] 74.9%

S=C(Nc1ccccc1)c1ccccn1
inactive: [1] 103% | [2] 93.1% | [3] 85.9% | [4] 57% | [5] 109% | [6] 93.5% | [7] 91.4% | [8] 37.5% | [9] 80% | [10] 56.1%

O=C(Nc1cccc(-c2cccc(F)c2)c1)C1CCN(Cc2cccc3cccnc23)CC1
active: [10] -32.7%
inactive: [1] 63.1% | [2] 68.4% | [3] 74.2% | [4] 35.8% | [5] 60.1% | [6] 65.5% | [7] 55.3% | [8] 57.2% | [9] 17.6%

Nc1ccccc1NS(=O)(=O)c1ccc(Cl)cc1
inactive: [1] 93.7% | [2] 98.4% | [3] 103% | [4] 83.9% | [5] 90.8% | [6] 94.8% | [7] 81.5% | [8] 96.6% | [9] 97.1% | [10] 89.6%

COc1ccc(Cc2nc(C#N)c(N3CCN(c4ccc(F)cc4)CC3)o2)cc1
inactive: [1] 88.2% | [2] 93.2% | [3] 105% | [4] 81.7% | [5] 75.1% | [6] 103% | [7] 103% | [8] 83.7% | [9] 87.7% | [10] 88.9%

C=C(C)[C@@H]1CC[C@]2(C(=O)OCCOCCOCC[P+](c3ccccc3)(c3ccccc3)c3ccccc3)CC[C@]3(C)[C@H](CC[C@@H]4[C@@]5(C)CC[C@H](C)C(C)(C)[C@@H]5CC[C@]43C)[C@@H]12
active: [1] -71.3% | [2] -67.2% | [3] -75.9% | [4] -89.8% | [5] -88.6% | [6] -92.6% | [7] -93.7% | [8] -63% | [9] -75.4% | [10] -56.8%

CC(C)CSc1nc(Nc2ccccc2)c(C#N)c(-c2ccc(F)cc2)n1
active: [3] -26% | [4] -3.98% | [5] -22.9% | [6] -43.2% | [7] -0.717% | [10] -11.1%
inactive: [1] 78.8% | [2] 23.2% | [8] 31.1% | [9] 65.5%

COc1ccc(-c2cc(-c3nnc(SCC(=O)Nc4ccc(/C(C)=N\O)cc4)o3)c3ccccc3n2)cc1
inactive: [1] 98% | [2] 103% | [3] 104% | [4] 97.7% | [5] 96.4% | [6] 117% | [7] 101% | [8] 97.9% | [9] 106% | [10] 113%

Cc1cnc(SCc2ccc(Cl)cc2Cl)nc1Nc1ccc(Cl)c(Cl)c1
inactive: [1] 87.9% | [2] 94.2% | [3] 93% | [4] 74.6% | [5] 100% | [6] 96.4% | [7] 85.7% | [8] 85.6% | [9] 59.5% | [10] 72%

COc1ccc2c(c1)C1(C(=O)N2)C(C#N)=C(c2ccccc2)Nc2c1c(-c1ccccc1)nn2-c1ccccc1 (stereo not given)
active: [3] 1.61%
inactive: [1] 84.9% | [2] 78.4% | [4] 80.1% | [5] 90.7% | [6] 88.2% | [7] 50.1% | [8] 16.6% | [9] 38.2% | [10] 21.5%

CSc1cccc(NC(=O)Nc2nc3c(C)cccc3s2)c1
inactive: [1] 98.5% | [2] 80.2% | [3] 94.3% | [4] 84.4% | [5] 119% | [6] 101% | [7] 106% | [8] 106% | [9] 99.9% | [10] 83.7%

COC(=O)c1ccc2c(c1)n(Cc1ccc3ccccc3c1)c[n+]2Cc1ccc2ccccc2c1
active: [1] 5.59% | [10] -37.1%
inactive: [2] 71% | [3] 38.4% | [4] 83.6% | [5] 49.1% | [6] 99% | [7] 80.5% | [8] 27.5% | [9] 29.2%

C#C[C@@]1(O)[C@@H](CO)O[C@@H](n2cc(F)c3c(N)ncnc32)[C@@H]1O
inactive: [8] 13.3% | [10] 12.9%
active: [1] -1.11% | [2] 1.34% | [3] 2.43% | [4] -15.5% | [5] 3.69% | [6] -10.6% | [7] -76% | [9] 4.47%

COc1ccc(C(C)c2cc(OC)c(OC)c(OC)c2)cc1 (stereo not given)
active: [9] 9.71%
inactive: [1] 33.6% | [2] 35.8% | [3] 39.1% | [4] 47.3% | [5] 67.5% | [6] 37% | [7] 15.7% | [8] 18.5% | [10] 13.3%

Cc1cc(C)n(-c2nc(-c3cccs3)c(C#N)c(=O)[nH]2)n1
inactive: [1] 97.2% | [2] 95.5% | [3] 95.8% | [4] 89.1% | [5] 103% | [6] 108% | [7] 93.8% | [8] 103% | [9] 87% | [10] 100%

CS(=O)(=O)O[C@@H]1C(=O)N(c2cc3c4ccccc4ccc3c3ccccc23)[C@H]1c1ccc(F)cn1
inactive: [1] 14.4% | [2] 47.1% | [3] 40.6% | [4] 46.9% | [5] 81.7% | [6] 52% | [7] 14.6% | [8] 10.4% | [9] 24.3% | [10] 11.4%

C=C1C(=O)O[C@H]2[C@H]1CC/C(COC(=O)NCC(=O)Nc1ccc(OC)c(C(N)=O)c1O)=C\CC[C@@]1(C)O[C@@H]21
active: [8] -15.8%
inactive: [1] 77.5% | [2] 85.1% | [3] 37.9% | [4] 82.7% | [5] 47.2% | [6] 75.3% | [7] 86.4% | [9] 41.8% | [10] 12.6%

C[C@@H]1C(=O)[C@@H]2C[C@@H](O)[C@@H](O)C[C@]2(C)[C@H]2CC[C@@]3(C)C(=C12)CC[C@@H]3[C@@](C)(O)[C@H](O)CCC(C)(C)O
inactive: [1] 108% | [2] 113% | [3] 104% | [4] 89% | [5] 95.9% | [6] 117% | [7] 67.2% | [8] 89.5% | [9] 87.3% | [10] 97.4%
